This is an account of results in PubChem BioAssay (Tox21).

Results filed as inconclusive are left out. A call without a number means that no potency is given here. Activity calls are given as the source filed them. Calls come from the whole dose curve; as a rule, active = well fitted inhibition curve with a large enough effect in the repeat runs; inconclusive = weak or mixed curves; inactive = no such curve, though single readings can be large or run the other way.
Potency is the fitted concentration of half-maximal effect.

The assay is described as follows: qHTS assay to identify small molecule antagonists of the thyroid receptor (TR) signaling pathway (AID 743065). Note: nearly all actives have a fitted effect of over 55% in size. As to conditions: GH3.TRE-Luc, T3-stimulated luciferase inhibition, 23.5 h; series mostly up to 70.3 µM. From the text:
U.S. Tox21 Program National Center for Advancing Translational Sciences [NCATS] NIH Chemical Genomics Center [NCGC] U.S. Environmental Protection Agency [EPA] National Institutes of Environmental Health Sciences [NIEHS] National Toxicology Program [NTP] U.S. Food and Drug Administration [FDA] Tox21 Assay Overview: Thyroid receptor (TR), a nuclear hormone receptor, plays an important role in development, proliferation, differentiation, metabolism, brain function, and cardiovascular system. […] To profile the Tox21 10K compound library in TR signaling, a cell-based GH3-TRE-Luc assay (GH3.TRE-Luc cell line, developed by the laboratory of Dr. Albertinka J. Murk, Wageningen University) was used to measure the inhibition of TR. GH3 (rat pituitary tumor) cells stably expressing a TR activity sensor consisting of two TR response elements and a luciferase reporter gene.
Tox21 Assay Protocol Summary: GH3.TRE-Luc cells were dispensed at 1500 cells/4 uL/well into 1536-well white solid bottom plates using a Multidrop Combi dispenser (Thermo Fisher Scientific Inc., Waltham, MA). After the assay plates were incubated at 37 C for 4 hours, 23 nL of library compound or DMSO controls was transferred to the assay plates by a pintool station (Kalypsys, San Diego, CA), followed by addition of 1 ul of T3 (1 nM, final concentration in the wells) to stimulate TR transactivation. The assay plates were incubated at 37 C for 23.5 h, and then 1 uL of CellTiter-Fluor reagent (Promega, Madision, WI) of measuring cytotoxicity was added to each well using a Bioraptr Flying Reagent Dispenser (FRD) workstation (Beckman Coulter, Indianapolis, IN, USA). The plates were incubated at 37 C and 5% CO2 for additional 30 min, and fluorescence intensity was measured by a ViewLux plate reader (PerkinElmer, Shelton, CT). For measuring luciferase reporter gene activity, 4 uL of ONE-Glo Luciferase Assay reagent (Promega) was added to each well using a Bioraptr FRD (Beckman Coulter), followed by 30 min incubation at room temperature. The luminescence intensity of plates was recorded by a ViewLux plate reader (PerkinElmer, Shelton, CT).
Regarding `CCCCOCCOC(=O)CCCCCCCCC(=O)OCCOCCCC`, the Potency entry was “inactive”.

On to `C=CC(=O)OCCCl`, for which the Potency result is “inactive”. As for `CCCC(C)C(=O)OCC` (stereo not given), the entry is “inactive”.

As to `CCNS(=O)(=O)c1ccc(C)cc1`, the Potency entry is “inactive”. Regarding `CCCCN1C=CN(C)C1`, the Potency result is “inactive”. As for `c1coc(CNc2ncnc3nc[nH]c23)c1`, the entry is “inactive”. As for `CCN1CCOCC1`, the Potency entry is “inactive”. As for `O=C(O)CCSCCC(=O)O`, the entry is “inactive”; as for `C=COC(=O)C(C)(CC)CCC(C)C` (stereo not given), “inactive”. Under `CC1=C(C/C=C(\C)CCC[C@H](C)CCC[C@H](C)CCCC(C)C)C(=O)c2ccccc2C1=O` stands “inactive”; under `CCOC(=O)COC(=O)c1ccccc1C(=O)OCC`, “inactive”; under `Nc1ccn([C@@H]2O[C@H](CO)[C@@H](O)[C@@H]2O)c(=O)n1`, 0.077 µM (active). As for `CCC(C)(CCCC(C)C)OC(C)=O` (stereo not given), the entry is “inactive”; as for `CC(C)C[C@@H](N)C(=O)O`, “inactive”.

For `Nc1ccccn1`, the Potency result was “inactive”. As for `C=C(C)C(=O)OCCOCCOCCOCCOC(=O)C(=C)C`, the entry is “inactive”. As for `C[N+](C)(CCOc1ccccc1)Cc1cccs1`, the entry is “inactive”; as for `[O-][n+]1cccc(CO)c1`, “inactive”. `CCOc1ccccc1OCC`: the Potency entry was “inactive”.

In the case of `CC(C#N)(CCC(=O)O)N=NC(C)(C#N)CCC(=O)O` (stereo not given), the Potency entry was “inactive”.

For the compound `CO[Si](C)(OC)c1ccccc1`, the Potency result is “inactive”.

As to `O=C(CO)[C@@H](O)[C@H](O)[C@@H](O)CO`, the Potency entry was “inactive”.

For `CCCCCCCCCCCCSC`, the Potency entry is “inactive”. Under `c1ccc(Cc2ccccc2)cc1` stands “inactive”.

Regarding `Clc1cc(Cl)c(Cl)nc1Cl`, the Potency entry is “inactive”.

Regarding `CC[C@H]1OC(=O)[C@H](C)[C@@H](O[C@H]2C[C@@](C)(OC)[C@@H](O)[C@H](C)O2)[C@H](C)[C@@H](O[C@@H]2O[C@H](C)C[C@H](N(C)C)[C@H]2O)[C@](C)(OC)C[C@@H](C)C(=O)[C@H](C)[C@@H](O)[C@]1(C)O`, the Potency entry was “inactive”. As for `O=Cc1cccc(Br)c1`, the entry is “inactive”. Under `COc1cc(C(=O)OC(COCCC(C)C)CN2CCOCC2)cc(OC)c1OC` (stereo not given) stands “inactive”; under `Cc1cccc(C)c1NC(=O)CC12CCCN1CCC2`, “inactive”; under `CC(C)(CCC(=O)O)C(=O)O`, “inactive”. Under `CC(C)(C)c1ccc(-c2ccc(C(C)(C)C)cc2)cc1` stands “inactive”; under `CCOC(=O)CCC(=O)OCC`, “inactive”. Turning to `Cc1ccc(C(=O)Nc2ccc(S(=O)(=O)O)c3cc(S(=O)(=O)O)cc(S(=O)(=O)O)c23)cc1NC(=O)c1cccc(NC(=O)Nc2cccc(C(=O)Nc3cc(C(=O)Nc4ccc(S(=O)(=O)O)c5cc(S(=O)(=O)O)cc(S(=O)(=O)O)c45)ccc3C)c2)c1`, the Potency result was “inactive”.

As for `CN(C)CCCN(C)CCCN(C)C`, the Potency entry was “inactive”. As for `CNC(=O)Nc1ccc(Cl)c(Cl)c1`, the figure is 30.6 µM (active). Under `CC(=O)OCC(=O)[C@@]1(O)[C@H](C)C[C@H]2[C@@H]3CCC4=CC(=O)C=C[C@]4(C)[C@@]3(F)[C@@H](O)C[C@@]21C` stands “inactive”. Under `CC[N+](C)(CC)CCOC(=O)C1c2ccccc2Oc2ccccc21` stands “inactive”.

As for `C[C@@H]1CCC[C@H](C)N1`, the Potency entry was “inactive”. As for `[Ca+2]`, the entry is “inactive”; as for `Cc1c(N)c(=O)n(-c2ccccc2)n1C`, “inactive”.
